Screen size: about 350,000 compounds; about 6,000 (1.7%) were called active. Inconclusive results (about 5%) are left out. Cut-off read from the data, not from the text of the source: active = CPE inhibition above about 20% (passing the limit was not always enough); inconclusive = no clear call, values can overlap the other calls; tested in BHK-21 cells. The full list was thinned out, with actives kept by preference.

A short description of the test: inhibitors of DENV2 cytopathic effect, primary screen, cell-based, plate reader, single concentration (AID 651640).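 Note: 0% = median of neutral control wells and 100% = median of positive control wells.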 Conditions: DENV2-infected cells, cytopathic effect rescue, at 9.99 µM, active compounds read high. (In general: Damage to the host cells serves as the signal in cytopathic effect assays.)
With `CC(=O)N1[C@H](CN(C)S(=O)(=O)c2ccccc2)[C@H](c2ccccc2)[C@@H]1CO`, the CPE inhibition was 15.4% (inactive).

As for `C[C@H]1CN([C@@H](C)CO)C(=O)Cc2cc(NC(=O)C3CCCCC3)ccc2O[C@H]1CN(C)C(=O)Nc1ccc(C(F)(F)F)cc1`, the CPE inhibition is -1.37% (inactive).

Take `CC(C)(C)[S@@](=O)N1Cc2cc(C(=O)N3CCCCC3)nc(-c3cccc(-c4cccc(C#N)c4)c3)c2[C@H]1CCO`: the CPE inhibition was -1% (inactive).

For the molecule `C[C@@H]1CCCCO[C@@H](CN(C)S(=O)(=O)c2cccs2)[C@@H](C)CN([C@H](C)CO)C(=O)c2cc(NC(=O)Nc3ccc4c(c3)OCO4)ccc2O1`, the CPE inhibition was -1.49% (inactive).

Turning to `CN1C[C@@H]2[C@H](c3ccccc31)[C@H](CO)N2C(=O)Nc1ccc(F)cc1`, the CPE inhibition was -5.89% (inactive).

Regarding `CCC(=O)Nc1ccc2c(c1)nc(CCN1CCN(c3ccccn3)CC1)n2C`, the CPE inhibition was 0.997% (inactive).

As to `O=C(NC[C@@H]1N[C@@H](CO)[C@H]1c1ccc(-c2cccnc2)cc1)c1cccc(F)c1`, the CPE inhibition was 41.5% (active).

Consider `C[C@@H]1CN([C@@H](C)CO)C(=O)Cc2cc(NC(=O)Cc3ccccc3)ccc2O[C@@H]1CN(C)C(=O)Nc1ccc2c(c1)OCO2`, for which the CPE inhibition is -7.53% (inactive).

With `CCCC#Cc1ccc([C@@H]2[C@@H](C#N)N(C(=O)C3CC3)[C@H]2CO)cc1`, the CPE inhibition was -11.5% (inactive).

Turning to `CCCNC(=O)[C@H]1[C@H](CO)[C@H]2Cn3c(ccc(-c4cccc(F)c4)c3=O)[C@@H]1N2C(=O)CC`, the CPE inhibition is 0.06% (inactive).

In the case of `O=C(N[C@H]1CC[C@@H](CCNS(=O)(=O)c2ccc(Cl)cc2)O[C@H]1CO)c1cccc(F)c1`, the CPE inhibition was -5.79% (inactive).

On to `C[C@H](CO)N1C[C@H](C)[C@@H](CN(C)Cc2ccc3c(c2)OCO3)Oc2ccc(NC(=O)Nc3ccc(F)cc3)cc2C1=O`, for which the CPE inhibition is -6.58% (inactive).

As to `CS(=O)(=O)N1[C@H](C#N)[C@H](c2ccc(C#CC3CCCC3)cc2)[C@H]1CO`, the CPE inhibition is 28.9% (active).

On to `CN1C(=O)c2cc(NC(=O)Cc3ccccc3)ccc2OC[C@H]2O[C@H](CC(=O)NCc3ccc(Cl)cc3)CC[C@H]21`, for which the CPE inhibition was -3.46% (inactive).

For `C[C@H](CO)N1C[C@H](C)[C@H](CN(C)Cc2ccncc2)Oc2cc(-c3cncnc3)ccc2S1(=O)=O`, the CPE inhibition was -6.89% (inactive).

For `COc1ccc(NC(=O)CSc2nc(N)c(-c3ccccc3)c(=O)[nH]2)cc1`, the CPE inhibition is 15.2% (inactive).

As to `C/C=C/c1ccccc1[C@H]1[C@@H](C#N)N(c2nc(CC)cs2)[C@@H]1CO`, the CPE inhibition was -4.18% (inactive).

As to `COc1cccc(C(=O)NCCSc2ccc(Br)cc2)c1`, the CPE inhibition was 14.3% (inactive).

In the case of `COc1cccc(C(=O)Nc2ccc3c(c2)C(=O)N(C)[C@H]2CC[C@H](CC(=O)N[C@@H](C)c4ccccc4)O[C@H]2CO3)c1`, the CPE inhibition was -3.06% (inactive).

As to `CO[C@@H]1CN(C)C(=O)c2ccc(NS(=O)(=O)c3cn(C)cn3)cc2OC[C@H](C)N(CCC(F)(F)F)C[C@@H]1C`, the CPE inhibition is -5.08% (inactive).

Take `CCC(=O)N(C)C[C@@H]1Oc2cc(-c3ccc(OC)cc3)ccc2S(=O)(=O)N([C@@H](C)CO)C[C@H]1C`: the CPE inhibition is -4.79% (inactive).

Take `O=C(C1CCCC1)N1[C@@H](CO)[C@@H](c2ccccc2)C12CN(Cc1ccc(F)cc1)C2`: the CPE inhibition was -1.84% (inactive).

On to `C=CCn1c(-c2ccccc2OCC)n[nH]c1=S`, for which the CPE inhibition is -1.21% (inactive).

As to `CN1c2ccc(-c3ccc(C#N)cc3)cc2[C@@H]2[C@@H](CCN2S(=O)(=O)c2cccc(F)c2)[C@@H]1CO`, the CPE inhibition is 2.27% (inactive).

Consider `C[C@H]1CN([C@@H](C)CO)C(=O)c2cccc(NC(=O)CCCCCC(=O)Nc3ccccc3N)c2O[C@@H]1CN(C)CC1CCCCC1`, for which the CPE inhibition was 1.77% (inactive).

With `O=C(C1CCCCC1)N1CC2(C1)[C@H](c1ccccc1)[C@@H](CO)N2CCC(F)(F)F`, the CPE inhibition was 34.6% (active).

Turning to `C[C@H](CO)N1C[C@H](C)[C@H](CN(C)C(=O)NC2CCCCC2)Oc2c(NC(=O)C3CC3)cccc2C1=O`, the CPE inhibition was 20.6% (active).

Consider `COC(=O)c1ccc(NC(=O)CSc2nc(N)c(NC(=O)c3ccc(Br)o3)c(=O)[nH]2)cc1`, for which the CPE inhibition was -4.82% (inactive).

Turning to `O=C(NNC(=O)c1ccccc1O)c1ccccc1O`, the CPE inhibition is 48.5% (active).

In the case of `COC(=O)CN1C(=O)[C@H]2[C@@H](/C=C/c3ccccc3)N3C(=O)CN(Cc4ccccc4)C(=O)[C@@]3(Cc3ccccc3)[C@H]2C1=O`, the CPE inhibition is -11.1% (inactive).

Regarding `CO[C@H](CN(C)S(=O)(=O)c1ccc(C)cc1)[C@@H](C)CN(Cc1ccccc1Cl)[C@@H](C)CO`, the CPE inhibition is -6.58% (inactive).

As for `C[C@H](O)C#Cc1cnc2c(c1)C(=O)N([C@H](C)CO)C[C@@H](C)[C@@H](CN(C)C(=O)Nc1ccc(C(F)(F)F)cc1)O2`, the CPE inhibition was -2.9% (inactive).

As to `COc1ccc(NC(=O)N(C)C[C@H]2OCCCC[C@H](C)Oc3ccc(NC(=O)c4ccncc4)cc3C(=O)N([C@H](C)CO)C[C@@H]2C)cc1`, the CPE inhibition is 21.4% (active).

For the molecule `CCOC(=O)[C@]12CCC=C1N(Cc1ccco1)C(=O)[C@H](CC(=O)N1CCSCC1)C2`, the CPE inhibition was -4% (inactive).

`O=C(NCC[C@H]1CC[C@@H](NC(=O)c2ccncc2)[C@@H](CO)O1)Nc1ccc(Cl)cc1`: the CPE inhibition is 3.84% (inactive).

As for `O=C(NCc1ccccc1)c1ccc(S(=O)(=O)Nc2cccc(C(F)(F)F)c2)cc1`, the CPE inhibition was 2.44% (inactive).

Consider `C/C=C/c1cnc2c(c1)C(=O)N([C@@H](C)CO)C[C@@H](C)[C@@H](CN(C)C(=O)c1cnccn1)O2`, for which the CPE inhibition is 2.38% (inactive).

With `O=C1O[C@@H](c2ccccc2)[C@@H](c2ccccc2)N2[C@@H](c3ccccc3OCCO)[C@]3(C(=O)Nc4ccc(C#CC5(O)CCCCCC5)cc43)[C@@H](C(=O)N3CCCCCCC3)[C@H]12`, the CPE inhibition is -1.79% (inactive).

In the case of `CCCNC(=O)Nc1ccc2c(c1)C(=O)N(C)C[C@@H](OC)[C@H](C)CN(CCC)[C@@H](C)CO2`, the CPE inhibition is 3.79% (inactive).

`COC(=O)[C@]1(Cc2ccccc2)NC=C(C(=O)c2ccccc2)[C@@H]1c1cccc(OC)c1`: the CPE inhibition was -11.9% (inactive).

Take `COc1ccccc1-c1ccc2n(c1=O)C[C@H]1[C@H](CO)[C@@H](C(=O)N[C@@H](C)c3ccccc3)[C@@H]2N1C`: the CPE inhibition was -8.56% (inactive).

Regarding `CCN(CC(=O)Nc1ccc(C)c(S(=O)(=O)N(C)C)c1)Cc1ccccc1`, the CPE inhibition was 7.9% (inactive).

Consider `COc1cccc(NC(=O)CN(C)CC(=O)Nc2ccc3c(c2)CCC3)c1`, for which the CPE inhibition was 4.15% (inactive).

For the molecule `COCC(=O)N(C)C[C@H]1Oc2ncc(-c3ccc(C)cc3)cc2C(=O)N([C@@H](C)CO)C[C@@H]1C`, the CPE inhibition was 14.3% (inactive).

In the case of `COC(=O)C[C@@H]1C=C[C@@H](NS(=O)(=O)c2cccc(OC)c2)[C@@H](CO)O1`, the CPE inhibition was 1.84% (inactive).

`C[C@@H]1CN([C@H](C)CO)C(=O)Cc2cc(NC(=O)Nc3ccccc3)ccc2O[C@@H]1CN(C)Cc1ccc(C(F)(F)F)cc1`: the CPE inhibition was -6.47% (inactive).

Take `CO[C@@H]1CN(C)C(=O)c2cc(NC(=O)C3CCCC3)ccc2OC[C@H](C)N(C)C[C@@H]1C`: the CPE inhibition was 4.63% (inactive).

Turning to `O=C(NCCc1c[nH]c2ccccc12)c1cccc(Br)c1`, the CPE inhibition is 0.922% (inactive).

On to `COCCn1c(SCC(=O)Nc2ccccc2F)nc2c(c1=O)SCC2`, for which the CPE inhibition was 69.8% (active).

In the case of `CC(C)NC(=O)Nc1ccc2c(c1)C(=O)N([C@H](C)CO)C[C@@H](C)[C@@H](CN(C)S(=O)(=O)c1cccs1)OCCCC[C@@H](C)O2`, the CPE inhibition is -0.241% (inactive).

Consider `C[C@H](CO)N1C[C@H](C)[C@H](CN(C)C(=O)Nc2cccc(Cl)c2Cl)OCc2ccccc2-c2ccccc2C1=O`, for which the CPE inhibition was -3.92% (inactive).

Take `C[C@H](CO)N1C[C@H](C)[C@@H](CN(C)C(=O)CCC(F)(F)F)OCCCC[C@H](C)Oc2ccc(NC(=O)C3CCCCC3)cc2C1=O`: the CPE inhibition is -0.808% (inactive).

For the molecule `COc1ccc2c3c([nH]c2c1)[C@H](CO)N(Cc1nccs1)CC31CCN(C(=O)C2CCC2)CC1`, the CPE inhibition was -3.4% (inactive).

On to `CCOc1ncccc1C(=O)Nc1ccc(S(=O)(=O)Nc2nc(C)cc(C)n2)cc1`, for which the CPE inhibition was -5.45% (inactive).

As to `O=C(Nc1ccc(CN2CCOCC2)cc1)c1cc(Cl)ccc1Cl`, the CPE inhibition is 0.583% (inactive).

Take `CS(=O)(=O)N1[C@H](C#N)[C@H](c2ccccc2-c2ccc(F)cc2)[C@@H]1CO`: the CPE inhibition was 29.1% (active).

For `COC(=O)[C@@H]1[C@@H](CO)[C@@H]2Cn3c(ccc(-c4ccccc4F)c3=O)[C@@H]2N1CC1CCOCC1`, the CPE inhibition is -7.38% (inactive).

In the case of `O=C(NC1CCCCC1)C1CC(=O)N(CCc2ccccc2)C1` (stereo unspecified), the CPE inhibition is -1.18% (inactive).

As to `COc1ccc(S(=O)(=O)Nc2ccc3c(c2)C(=O)N([C@@H](C)CO)C[C@H](C)[C@H](CN(C)S(=O)(=O)c2c(C)noc2C)OCCCC[C@@H](C)O3)cc1`, the CPE inhibition is 36% (active).

Take `CN1c2ccc(-c3ccc(C#N)cc3)cc2[C@@H]2[C@@H](CCN2C(=O)C2CCCCC2)[C@H]1CO`: the CPE inhibition was -20.7% (inactive).

Consider `O=C(NCc1ccccc1)[C@H]1CCCN1C(=O)[C@@H]1CCCN1C(=O)c1ccc(Cl)cc1Cl`, for which the CPE inhibition was 40.8% (active).

Regarding `O=C(O)c1ccccc1-c1cccc2nncn12`, the CPE inhibition is -0.993% (inactive).

For the molecule `CO[C@@H]1CN(C)C(=O)c2cc(NS(=O)(=O)c3ccccc3)ccc2OC[C@@H](C)N(C(=O)NC(C)C)C[C@@H]1C`, the CPE inhibition is 10.4% (inactive).

Take `CC(C)NC(=O)N1C[C@@H]2[C@H](c3ccccc31)[C@H](CO)N2C(=O)C1CCCC1`: the CPE inhibition was -6.09% (inactive).

Regarding `COc1ccc([C@H]2N[C@]3(CCCN(Cc4ccco4)C3=O)[C@H]3C(=O)N(C)C(=O)[C@@H]23)cc1`, the CPE inhibition is 91.3% (active).

`C[C@@H]1CCCCO[C@@H](CN(C)Cc2ccc(C(=O)O)cc2)[C@@H](C)CN([C@@H](C)CO)C(=O)c2cc(NC(=O)Nc3ccc(C(F)(F)F)cc3)ccc2O1`: the CPE inhibition was 21.1% (active).

Source of the values: PubChem BioAssay AID651640 (Broad Institute, 2012).
